“And” between values parts separate entries of the source, which are not always exact repeats. Equal entries are not always repeated. Results filed as inconclusive are left out. Where a call stands in place of a potency, no number is given. Some structures have more than one record in an assay (separate samples or runs), and their calls can disagree. The source made the active and inactive calls. Unless noted, the call rests on the fitted dose curve; in most records, active means well fitted curve in the direction sought with a large enough effect; inconclusive means small, poorly fitted or top-dose-only effect, or another doubt; inactive means no such curve, though single readings can be large; an effect the other way counts as inactive or inconclusive.

Alpha-galactosidase (Coffea arabica), sequence (Q42656 whole entry, looked up): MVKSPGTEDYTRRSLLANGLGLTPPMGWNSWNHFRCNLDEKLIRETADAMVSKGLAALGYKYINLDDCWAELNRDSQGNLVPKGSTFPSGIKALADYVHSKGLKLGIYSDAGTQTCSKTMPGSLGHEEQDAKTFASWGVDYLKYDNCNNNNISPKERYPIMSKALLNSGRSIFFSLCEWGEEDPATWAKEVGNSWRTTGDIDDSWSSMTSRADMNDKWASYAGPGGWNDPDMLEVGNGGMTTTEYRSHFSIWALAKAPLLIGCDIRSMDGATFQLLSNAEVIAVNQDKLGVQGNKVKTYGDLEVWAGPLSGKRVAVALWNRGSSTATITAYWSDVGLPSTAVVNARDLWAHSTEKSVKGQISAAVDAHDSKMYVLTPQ
Cytochrome P450 2D6 (Homo sapiens), sequence (P10635 whole entry, looked up): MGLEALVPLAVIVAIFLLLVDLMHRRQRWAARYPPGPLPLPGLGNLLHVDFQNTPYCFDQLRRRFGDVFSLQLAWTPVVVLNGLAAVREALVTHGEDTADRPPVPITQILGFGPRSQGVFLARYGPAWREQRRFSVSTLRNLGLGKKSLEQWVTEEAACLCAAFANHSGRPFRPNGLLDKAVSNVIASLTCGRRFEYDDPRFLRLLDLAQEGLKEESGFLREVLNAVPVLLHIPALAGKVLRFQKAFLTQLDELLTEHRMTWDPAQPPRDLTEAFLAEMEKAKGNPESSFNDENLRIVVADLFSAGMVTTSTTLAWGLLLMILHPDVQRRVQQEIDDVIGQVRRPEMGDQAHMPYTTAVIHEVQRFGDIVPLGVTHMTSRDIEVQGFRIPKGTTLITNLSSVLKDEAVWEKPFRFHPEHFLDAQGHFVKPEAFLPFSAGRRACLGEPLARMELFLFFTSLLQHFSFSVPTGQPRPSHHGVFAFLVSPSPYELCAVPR
Pyruvate kinase (Leishmania mexicana), sequence (Q27686 2-499 E452W): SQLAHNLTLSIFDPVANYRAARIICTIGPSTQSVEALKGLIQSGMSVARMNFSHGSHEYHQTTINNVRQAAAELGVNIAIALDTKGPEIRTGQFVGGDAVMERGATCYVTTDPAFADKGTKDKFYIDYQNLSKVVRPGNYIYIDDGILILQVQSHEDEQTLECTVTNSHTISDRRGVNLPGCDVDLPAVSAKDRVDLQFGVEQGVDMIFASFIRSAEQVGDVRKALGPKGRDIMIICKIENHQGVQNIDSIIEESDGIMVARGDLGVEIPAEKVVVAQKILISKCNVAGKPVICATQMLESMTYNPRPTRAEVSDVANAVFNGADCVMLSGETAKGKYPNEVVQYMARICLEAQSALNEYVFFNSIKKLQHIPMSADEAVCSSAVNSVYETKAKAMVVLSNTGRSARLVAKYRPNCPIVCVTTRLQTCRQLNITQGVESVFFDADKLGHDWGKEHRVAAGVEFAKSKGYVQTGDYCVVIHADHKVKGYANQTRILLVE

One test concerns the target Cytochrome P450 2D6 (Homo sapiens) (UniProt P10635). Kind of test: qHTS Assay for Inhibitors and Substrates of Cytochrome P450 2D6 (AID 891). Further: nearly all actives have a fitted effect of over 60% in size. Further: potency means the concentration at half of the fitted maximal effect.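 On activity change, negative = inhibition: luciferin methyl ether substrate demethylated by CYP2D6 with NADPH regeneration.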 The conditions noted are these: recombinant CYP2D6, luciferin-ME EGE luminescence; series mostly up to 57.1 µM. In a few lines: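 Luminescent read-out of luciferin formed by 5 nM human CYP2D6 demethylating 30 uM Luciferin-ME EGE (Km level) over 60 min at room temperature after NADPH regeneration addition. Data normalized to full inhibition by 1.43 uM quinidine.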
(qHTS replaces the single test concentration by a dilution series.)
On to `CCN(CC)CCO[C@H]1CC[C@@]2(C)C(=CC[C@@H]3[C@H]2CC[C@]2(C)C(=O)CC[C@H]32)C1`, for which the Potency is 79.4 nM (active).
Same read-out and setting: in the case of `N[C@H](CP(=O)(O)O)C(=O)O` it was “inactive”.
On the same count and under the same terms, then `Cn1cc(C(=O)C(=O)N[C@H]2CN3CCC2CC3)c2ccccc21`, with 63.1 nM (active); and `O=C1NCN(c2ccccc2)C12CCN(C[C@H]1COc3ccccc3O1)CC2`, with 126 nM (active) and 63.1 nM (active); and `Fc1ccc(C(OCCN2CCN(C/C=C\c3ccccc3)CC2)c2ccc(F)cc2)cc1`, with 7940 nM (active).

The target of another test is Cytochrome P450 2C19 (Homo sapiens) (UniProt P33261). Description: qHTS Assay for Inhibitors and Substrates of Cytochrome P450 2C19 (AID 899). Further: nearly all actives have a fitted effect of over 60% in size. Further: potency means the concentration at half of the fitted maximal effect. The conditions noted are these: recombinant CYP2C19, luciferin-H EGE luminescence; series mostly up to 57.1 µM. In a few lines: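 Luminescence readout of luciferin formed from 10uM Luciferin-H EGE (KM level) by 5 nM CYP2C19 in 50mM KPO4. 60 min NADPH-driven reaction at 37C after 10 min compound preincubation; data scaled to 57uM ketoconazole inhibition.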
Cytochrome P450 2C19 (Homo sapiens), sequence (P33261 whole entry, looked up): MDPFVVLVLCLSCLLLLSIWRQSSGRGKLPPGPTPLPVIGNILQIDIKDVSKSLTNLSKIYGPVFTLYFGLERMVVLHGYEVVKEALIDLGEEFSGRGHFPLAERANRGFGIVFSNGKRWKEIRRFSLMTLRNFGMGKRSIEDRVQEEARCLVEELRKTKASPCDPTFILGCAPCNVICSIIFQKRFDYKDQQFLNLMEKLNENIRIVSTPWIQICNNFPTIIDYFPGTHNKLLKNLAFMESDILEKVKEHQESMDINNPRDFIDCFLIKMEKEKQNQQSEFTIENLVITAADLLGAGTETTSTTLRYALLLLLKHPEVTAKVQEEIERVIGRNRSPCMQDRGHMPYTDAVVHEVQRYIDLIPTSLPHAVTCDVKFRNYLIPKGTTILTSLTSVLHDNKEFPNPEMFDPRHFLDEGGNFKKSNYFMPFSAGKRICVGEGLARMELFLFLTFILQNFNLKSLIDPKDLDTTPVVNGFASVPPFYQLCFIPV
On to `N[C@H](CP(=O)(O)O)C(=O)O`, for which the Potency entry is “inactive”.
With `O=C1NCN(c2ccccc2)C12CCN(C[C@H]1COc3ccccc3O1)CC2`, the Potency entry was “inactive and 7.94 µM (active)”.
Consider `Fc1ccc(C(OCCN2CCN(C/C=C\c3ccccc3)CC2)c2ccc(F)cc2)cc1`, for which the Potency was 7.94 µM (active).

System in another test: not listed separately
Kind of test: qHTS Assay for Identification of Small Molecule Agonists for Thrombopoietin (TPO) Signaling Pathway (AID 917). The settings on record: TPO signaling pathway reporter cells, agonist qHTS; series mostly up to 38.5 µM. The procedure, abridged: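 First, Ba/F3 cells with human TPO receptor were held overnight without IL-3. Next, compounds and TPO (26 pM final) were added. After 24 hrs at 37 C, luciferase detection reagent was added and luminescence measured following 10 min at room temperature.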
On to `COc1ccc2[nH]cc(CCN(C)C)c2c1`, for which the call was inactive.
As to `COc1cc(CCN)ccc1O`, the compound was classed as inactive.
`N[C@H](CP(=O)(O)O)C(=O)O`: the compound was classed as inactive.
Turning to `COc1ccc(CCN)cc1O`, the call was inactive.
For the compound `O=C1NCN(c2ccccc2)C12CCN(C[C@H]1COc3ccccc3O1)CC2`, the outcome was inactive.

The target in another test is Muscarinic acetylcholine receptor M1 (Rattus norvegicus) (UniProt P08482). Description: qHTS Assay for Antagonists of Acetylcholine Muscarinic M1 Receptor: Kinetic Measurement of Intracellular Calcium Response (AID 943).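 Further: Fluo-4 calcium signal as peak divided by basal fluorescence over 4 min; nearly all actives have a fitted effect of over 75% in size.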 The settings on record: M1-expressing cells, kinetic intracellular calcium fluorescence; series mostly up to 35.3 µM. The procedure, abridged: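 Antagonism is measured as inhibition of the carbachol-evoked calcium rise in CHO cells transfected with rat M1. Cells are dye-loaded, exposed to compound for 10 min, then stimulated with 100 nM carbachol (EC80).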
Muscarinic acetylcholine receptor M1 (Rattus norvegicus), sequence (P08482 whole entry, looked up): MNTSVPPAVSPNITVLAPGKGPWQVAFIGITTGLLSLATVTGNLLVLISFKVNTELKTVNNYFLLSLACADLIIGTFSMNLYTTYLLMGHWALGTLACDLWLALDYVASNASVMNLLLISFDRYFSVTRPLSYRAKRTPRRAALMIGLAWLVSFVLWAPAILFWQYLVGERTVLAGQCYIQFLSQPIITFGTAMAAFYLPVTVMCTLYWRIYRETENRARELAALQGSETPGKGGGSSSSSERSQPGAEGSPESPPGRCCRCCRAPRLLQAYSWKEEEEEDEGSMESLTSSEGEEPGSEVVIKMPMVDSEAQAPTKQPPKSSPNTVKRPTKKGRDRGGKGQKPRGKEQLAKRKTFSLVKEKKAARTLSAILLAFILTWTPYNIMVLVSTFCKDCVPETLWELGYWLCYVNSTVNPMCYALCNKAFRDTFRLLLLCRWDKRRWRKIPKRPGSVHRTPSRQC
Take `COc1ccc2[nH]cc(CCN(C)C)c2c1`: the Potency result is “inactive”.
Turning to `N[C@H](CP(=O)(O)O)C(=O)O`, the Potency result is “inactive”.
Still for that read-out and setting: then `COc1ccc(CCN)cc1O`, with “inactive”.
For the compound `O=C1NCN(c2ccccc2)C12CCN(C[C@H]1COc3ccccc3O1)CC2`, the Potency result is “inactive”.
For the compound `CNc1ccc2oc(C[C@H]3O[C@]4(CC[C@H]3C)O[C@H]([C@H](C)C(=O)c3ccc[nH]3)[C@H](C)C[C@H]4C)nc2c1C(=O)O`, the Potency entry was “inactive”.

The target is the same in a further test. Kind of test: qHTS Assay for Antagonists of Acetylcholine Muscarinic M1 Receptor: Measurement of IP-One Response (AID 944). Further: nearly all actives have a fitted effect of over 75% in size. The conditions noted are these: CHO-M1 cells, IP-One HTRF, antagonist mode; series mostly up to 46.1 µM. In a few lines: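 Antagonist mode with rat M1 receptor transfected into CHO cells. Compound is added first for 10 min, carbachol at its EC80 follows for 30 min, and lysis reagents then allow TR-FRET detection of accumulated IP1.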
Regarding `COc1ccc2[nH]cc(CCN(C)C)c2c1`, the Potency result was “inactive”.
As for `COc1cc(CCN)ccc1O`, the Potency result was “inactive”.
As for `N[C@H](CP(=O)(O)O)C(=O)O`, the Potency entry is “inactive”.
Take `COc1ccc(CCN)cc1O`: the Potency result is “inactive”.
Take `O=C1NCN(c2ccccc2)C12CCN(C[C@H]1COc3ccccc3O1)CC2`: the Potency entry is “inactive”.

A further test deals with Pyruvate kinase (Leishmania mexicana) (UniProt Q27686). Kind of test: qHTS Validation Assay for Inhibitors of Leishmania Mexicana Pyruvate Kinase (AID 945). The settings on record: purified L. mexicana pyruvate kinase, enzyme activity, E451W mutant enzyme; series mostly up to 57.5 µM. The procedure, abridged:
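Compounds are tested as eight-point concentration series. Reactions contain 0.2 nM LmPYK E451W, 0.5 mM PEP, 0.1 mM ADP, 7 mM MgCl2 and 50 mM KCl at pH 7.2, run 1 h at room temperature, then read by PKLight luminescence.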
As to `COc1ccc2[nH]cc(CCN(C)C)c2c1`, the result was inactive.
On to `COc1cc(CCN)ccc1O`, for which the call was inactive.
Regarding `N[C@H](CP(=O)(O)O)C(=O)O`, the call was inactive.
In the case of `COc1ccc(CCN)cc1O`, the compound was classed as inactive.
Take `O=C1NCN(c2ccccc2)C12CCN(C[C@H]1COc3ccccc3O1)CC2`: the call was inactive.
As for `CNc1ccc2oc(C[C@H]3O[C@]4(CC[C@H]3C)O[C@H]([C@H](C)C(=O)c3ccc[nH]3)[C@H](C)C[C@H]4C)nc2c1C(=O)O`, the compound was classed as inactive.

The target of the next test is Alpha-galactosidase (Coffea arabica) (UniProt Q42656). Kind of test: Counterscreen for Glucocerebrosidase Inhibitors: qHTS Assay for Coffee Bean alpha-Galactosidase at pH 4.5 (AID 957). The conditions noted are these: purified coffee bean alpha-galactosidase, fluorogenic substrate; series mostly up to 76.9 µM. In a few lines:
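Enzyme is added first (2 nM final), then compounds titrated from 0.7 nM to 77 uM, then 80 uM 4-methylumbelliferyl alpha-D-galactopyranoside; after 20 min at room temperature a pH 10 NaOH/glycine stop precedes fluorescence reading at 365/440 nm.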
(The purpose of a counterscreen is to sort out artefacts and off-target activity.)
Regarding `COc1ccc2[nH]cc(CCN(C)C)c2c1`, the call was inactive.
On to `COc1cc(CCN)ccc1O`, for which the result was inactive.
For `N[C@H](CP(=O)(O)O)C(=O)O`, the compound was called inactive.
Take `COc1ccc(CCN)cc1O`: the compound was classed as inactive.
Take `O=C1NCN(c2ccccc2)C12CCN(C[C@H]1COc3ccccc3O1)CC2`: the outcome was inactive.
For `CNc1ccc2oc(C[C@H]3O[C@]4(CC[C@H]3C)O[C@H]([C@H](C)C(=O)c3ccc[nH]3)[C@H](C)C[C@H]4C)nc2c1C(=O)O`, the compound was called inactive.

The target in a further test is Alpha-galactosidase A (Homo sapiens) (UniProt P06280). Kind of test: Counterscreen for Glucocerebrosidase Inhibitors: qHTS Assay for Human alpha-Galactosidase at pH 4.5 (AID 992). The conditions noted are these: purified enzyme, fluorogenic substrate; series mostly up to 76.9 µM. In a few lines: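 Steps: enzyme (2 nM final), then compound across 0.7 nM to 77 uM, then 80 uM fluorogenic galactopyranoside substrate; incubate 20 min at room temperature; quench at pH 10; measure fluorescence at 365/440 nm.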
Alpha-galactosidase A (Homo sapiens), sequence (P06280 whole entry, looked up): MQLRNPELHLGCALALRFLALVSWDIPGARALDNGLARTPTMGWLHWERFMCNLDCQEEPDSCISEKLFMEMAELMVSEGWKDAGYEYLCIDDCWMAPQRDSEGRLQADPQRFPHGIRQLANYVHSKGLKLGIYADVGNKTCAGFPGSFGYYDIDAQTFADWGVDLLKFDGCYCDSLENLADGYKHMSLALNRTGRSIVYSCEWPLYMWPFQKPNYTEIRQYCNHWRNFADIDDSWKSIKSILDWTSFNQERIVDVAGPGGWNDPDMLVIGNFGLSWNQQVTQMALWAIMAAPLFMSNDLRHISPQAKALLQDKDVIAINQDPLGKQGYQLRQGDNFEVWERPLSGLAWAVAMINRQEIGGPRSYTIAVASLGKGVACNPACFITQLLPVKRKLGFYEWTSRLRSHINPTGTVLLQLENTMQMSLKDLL
Take `COc1ccc2[nH]cc(CCN(C)C)c2c1`: the call was inactive.
For the compound `COc1cc(CCN)ccc1O`, the compound was called inactive.
As to `N[C@H](CP(=O)(O)O)C(=O)O`, the call was inactive.
With `COc1ccc(CCN)cc1O`, the compound was called inactive.
As to `O=C1NCN(c2ccccc2)C12CCN(C[C@H]1COc3ccccc3O1)CC2`, the compound was called inactive.
Consider `CNc1ccc2oc(C[C@H]3O[C@]4(CC[C@H]3C)O[C@H]([C@H](C)C(=O)c3ccc[nH]3)[C@H](C)C[C@H]4C)nc2c1C(=O)O`, for which the compound was called inactive.

For another test, the target named is alpha-glucosidase (Oryza sativa, rice) (UniProt Q653V4). Kind of test: Counterscreen for Glucocerebrosidase Inhibitors: qHTS Assay for Rice alpha-Glucosidase at pH 5.0 (AID 997). The conditions noted are these: rice alpha-glucosidase enzyme activity; series mostly up to 76.9 µM. The procedure, abridged: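 Endpoint fluorogenic assay at pH 5.0: compounds (0.7 nM to 77 uM) titrated against 4 nM rice enzyme and 400 uM 4-MU-alpha-glucoside for 20 min at room temperature; NaOH/glycine stop, read ex 365/em 440 nm, Hill-fitted AC50.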
Turning to `COc1ccc2[nH]cc(CCN(C)C)c2c1`, the compound was called inactive.
Regarding `COc1cc(CCN)ccc1O`, the compound was called inactive.
On the same count and under the same terms, then `N[C@H](CP(=O)(O)O)C(=O)O`, with “inactive”.
Take `COc1ccc(CCN)cc1O`: the result was inactive.
`O=C1NCN(c2ccccc2)C12CCN(C[C@H]1COc3ccccc3O1)CC2`: the compound was classed as inactive.
Take `CNc1ccc2oc(C[C@H]3O[C@]4(CC[C@H]3C)O[C@H]([C@H](C)C(=O)c3ccc[nH]3)[C@H](C)C[C@H]4C)nc2c1C(=O)O`: the outcome was inactive.

The next test deals with Alpha-galactosidase (Coffea arabica) (UniProt Q42656). Description: Counterscreen for Glucocerebrosidase Inhibitors: qHTS Assay for Coffee Bean alpha-Galactosidase at pH 5.9 (AID 998). The conditions noted are these: coffee bean alpha-galactosidase enzyme assay; series mostly up to 76.9 µM. The procedure, abridged:
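Fluorogenic 4-MU substrate hydrolysis, 80 uM substrate and 2 nM coffee bean alpha-galactosidase, pH 5.9 citrate buffer, 20 min at room temperature, then NaOH/glycine stop. Titration 0.7 nM–77 uM, normalized to no-enzyme and enzyme controls, AC50 via Hill equation.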
Turning to `COc1ccc2[nH]cc(CCN(C)C)c2c1`, the compound was classed as inactive.
In the case of `COc1cc(CCN)ccc1O`, the call was inactive.
Same read-out and setting: in the case of `N[C@H](CP(=O)(O)O)C(=O)O` it was “inactive”; in that of `COc1ccc(CCN)cc1O`, “inactive”.
Consider `O=C1NCN(c2ccccc2)C12CCN(C[C@H]1COc3ccccc3O1)CC2`, for which the compound was called inactive.
On to `CNc1ccc2oc(C[C@H]3O[C@]4(CC[C@H]3C)O[C@H]([C@H](C)C(=O)c3ccc[nH]3)[C@H](C)C[C@H]4C)nc2c1C(=O)O`, for which the compound was called inactive.

System in the next test: not listed separately
Kind of test: Validation of Assay for Modulators of Lamin A Splicing (AID 1459; active means well fitted curve in the direction sought with a large enough effect in the signal ratio; the % refers to the signal ratio;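 further: cells exposed to compound for two days before reading; ratio rise marks activators and ratio drop marks inhibitors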). The conditions noted are these: Lamin A splicing dual RFP/GFP fluorescence reporter; series mostly up to 9.22 µM. In a few lines:
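S3 HeLa cells stably expressing a lamin A-EGFP splicing minigene and DsRed2 were seeded at 600 cells/well in Opti-MEM with 2% FBS, pin-dosed, and incubated 48 hrs at 37 °C, 5% CO2. Laser-scanning cytometry (488 nm) gave GFP/RFP total intensity ratio.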
Take `COc1ccc2[nH]cc(CCN(C)C)c2c1`: the compound was classed as inactive.
Same read-out and setting: then `COc1cc(CCN)ccc1O`, with “inactive”; and `C[N+]1(C)CCc2cc3c(cc2C1C1OC(=O)c2c1ccc1c2OCO1)OCO3` (stereo not drawn), with “inactive”; and `COc1ccc(CCN)cc1O`, with “inactive”.

System in the next test: not listed separately
Description: qHTS Assay for Lipid Storage Modulators (AID 1519; calls by dose curve). The settings on record: Drosophila S3 cells, BODIPY lipid droplet/cell ratio, laser cytometry; at 57.5 µM (top of the series); cells loaded with oleic acid. In a few lines:
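Cells seeded at 5,000 per well were treated with compounds over a concentration series and loaded with oleic acid (400 uM, as added). Lipid droplet fluorescence (488 nm excitation, 500-530 nm channel) was read by laser-scanning cytometry and normalized to 20 uM Triacsin C.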
`N[C@@H](CCCCP(=O)(O)O)C(=O)O`: the activity change, negative = inhibition is 0.372% (inactive).
Turning to `CCN(CC)CCO[C@H]1CC[C@@]2(C)C(=CC[C@@H]3[C@H]2CC[C@]2(C)C(=O)CC[C@H]32)C1`, the activity change, negative = inhibition was -3.37% (inactive).
Same read-out and setting: in the case of `O[C@@H]1[C@H](O)[C@H]2[C@@H](O)CCN2C[C@@H]1O` it was -2.53% (inactive); in that of `N[C@@H](Cn1ccc(=O)n(Cc2ccc(C(=O)O)cc2)c1=O)C(=O)O`, 0.903% (inactive).
In the case of `N[C@H](CP(=O)(O)O)C(=O)O`, the activity change, negative = inhibition is -5.82% (inactive).
Consider `C[N+]1(C)CCc2cc3c(cc2C1C1OC(=O)c2c1ccc1c2OCO1)OCO3` (stereo not drawn), for which the activity change, negative = inhibition is 2.12% (inactive).

Source of the values: PubChem BioAssay (NCATS).
